An excerpt weighted towards active compounds, which were near 1.4% of everything screened.
S1P2 ag: S1P2 (human) receptor agonism. O95136. S1P2-expressing cell line, agonist reporter read-out. activation, % at 4.5 µM. 0.46% of 97,000 active. AID 729; in the data active = activation above about 16%;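 also: 0% = vehicle low control and 100% = maximal reference agonist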
PTPN22 inh 2: inhibitors of human LYP (PTPN22) phosphatase; Q9Y2R2; recombinant LYP catalytic domain, DiFMUP fluorescence; 0.21% of 96,000 active; inhibition, % at 2 µM;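 active = inhibition at 2 µM at or above a set limit, the screen mean plus 3 SD, cut at about 24% in these data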;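 also: 0% = DMSO with enzyme and 100% = enzyme fully blocked by orthovanadate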
Target sequence (Q9Y2R2 whole entry, looked up, the tested form may be a part): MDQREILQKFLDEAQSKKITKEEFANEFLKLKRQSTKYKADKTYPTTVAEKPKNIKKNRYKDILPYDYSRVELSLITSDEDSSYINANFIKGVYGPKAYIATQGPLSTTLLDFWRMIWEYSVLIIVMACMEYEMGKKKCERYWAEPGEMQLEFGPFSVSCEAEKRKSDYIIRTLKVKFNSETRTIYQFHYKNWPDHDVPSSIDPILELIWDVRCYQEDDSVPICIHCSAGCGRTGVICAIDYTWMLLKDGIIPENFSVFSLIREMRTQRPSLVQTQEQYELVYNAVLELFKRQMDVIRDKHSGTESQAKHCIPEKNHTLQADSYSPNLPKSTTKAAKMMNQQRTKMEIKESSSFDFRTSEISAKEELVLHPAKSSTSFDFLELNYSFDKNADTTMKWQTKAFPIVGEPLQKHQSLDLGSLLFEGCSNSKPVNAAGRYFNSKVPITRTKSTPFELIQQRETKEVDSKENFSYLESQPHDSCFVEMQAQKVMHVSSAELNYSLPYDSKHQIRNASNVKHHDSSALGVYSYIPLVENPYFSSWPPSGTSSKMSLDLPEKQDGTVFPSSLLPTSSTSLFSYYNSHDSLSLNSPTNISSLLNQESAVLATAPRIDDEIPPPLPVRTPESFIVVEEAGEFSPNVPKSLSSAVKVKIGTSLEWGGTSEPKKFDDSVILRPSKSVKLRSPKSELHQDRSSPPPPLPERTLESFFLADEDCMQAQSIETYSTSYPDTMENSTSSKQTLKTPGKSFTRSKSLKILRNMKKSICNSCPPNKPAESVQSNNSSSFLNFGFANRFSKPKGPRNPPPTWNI
PTPN22 act: activators of human LYP (PTPN22) phosphatase | 0.11% of 96,000 active | activation, % at 2 µM | recombinant LYP, DiFMUP fluorescence; 0 = plate median, 100 = signal doubled;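 active = activation at 2 µM above a set limit, the mean plus 5 SD, cut at about 37% in these data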
S1P2 blocker: antagonists of human S1P2 receptor | O95136 | cell-based S1P2 antagonist assay, inhibition at 5 uM | AID 736 | 0.21% of 97,000 active | inhibition, % at 5 µM; in the data active = inhibition above about 45%;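 also: CRE beta-lactamase reporter cells expressing human S1P2 stimulated with S1P; 0% = agonist at EC80 alone and 100% = agonist plus reference antagonist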
GALR2 blocker: antagonists of human galanin receptor 2 (GALR2). GALR2-expressing cells, antagonist mode. inhibition, % at 4 µM. 0.39% of 140,000 active. AID 828;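 also: cells stimulated with galanin 1-16 at roughly its EC80; 0% = agonist challenge control and 100% = basal control without agonist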
GALR2 agonist: activates the human galanin receptor 2. activation, % (test concentration not listed). 0.48% of 140,000 active. GALR2-expressing cells, agonist activation read-out; in the data active = activation above about 5%, passing the limit was not always enough;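 also: 0% = vehicle buffer wells and 100% = reference agonist at full effect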
GALR2 blk conf: GALR2 (human) antagonism confirmed; shares compounds with GALR2 blocker; GALR2-expressing cells, antagonist mode, inhibition; inhibition, % at 4 µM; 60% of 480 active; AID 866;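 also: cells stimulated with galanin at about its EC80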
BLA inhib ctr: counter-screen for GALR2 antagonists: beta-lactamase reporter inhibitors. 36% of 480 active. CHO NFAT-BLA reporter, beta-lactamase FRET, thapsigargin-stimulated. inhibition, % at 4.2 µM. shares compounds with GALR2 blocker;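 active = inhibition above the mean inhibition across tested compounds plus 3 SD, cut at about 27% in these data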;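 also: 0% = 500 nM thapsigargin stimulated wells and 100% = unstimulated BSA only wells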
* = called active by the depositor; x = not tested or not shown. Rule as the data show it, unless noted: active = inhibition above about 27%; inactive = the rest.

SMILES	S1P2 ag	PTPN22 inh 2	PTPN22 act	S1P2 blocker	GALR2 blocker	GALR2 agonist	GALR2 blk conf	BLA inhib ctr
COc1ccc(CNC(=O)Cc2nn(C)c(=O)c3ccccc23)cc1	-2.0	-5.9	9.7	21.4	36.0*	-0.7	23.0	5.5
CCOC(=O)Nc1ccc2c(c1)N(C(=O)CCN1CCOCC1)c1ccccc1S2	-3.6	-0.1	3.5	-35.8	-4.3	2.5	x	x
O=C(CSCc1ccc(F)cc1)NCc1ccco1	-4.6	-0.5	2.1	2.8	1.3	-1.7	x	x
CC(OC(=O)c1ccncc1)C(=O)Nc1cc(S(=O)(=O)N2CCCCC2)ccc1Cl (configuration not stated)	x	x	x	x	8.0	-0.4	x	x
CCC1=Nc2cc(C(=O)NCCCOC)ccc2Sc2ccccc21	-1.4	0.6	-1.2	-2.3	5.0	-2.0	x	x
O=C(Oc1cccc(/C=N/Nc2nc(Nc3ccccc3)nc(N3CCOCC3)n2)c1)c1ccco1	x	x	x	x	14.1	-1.5	x	x
O=C(Nc1ccc([N+](=O)[O-])cc1)Nc1nc(-c2ccc(Cl)s2)cs1	x	x	x	x	32.1*	1.2	37.7*	19.5
O=C(c1ccccc1)c1ccc2nc(-c3ccc(NC(=O)c4ccccc4F)cc3)[nH]c2c1	-7.6	10.4	-8.0	31.4	38.9*	4.2	31.1*	10.4
NC(=O)c1ccccc1NC(=O)Nc1cccc(Cl)c1Cl	x	x	x	x	52.7*	-1.6	69.0*	32.6*
Cn1nnnc1SCC(=O)N1c2ccccc2Sc2ccccc21	1.7	-6.9	7.5	15.0	-4.7	-1.1	x	x
c1ccc(Cn2nnc3c(NCc4ccc5c(c4)OCO5)nc(C4CC4)nc32)cc1	-5.5	20.4	-22.3	-3.3	0.0	-2.5	x	x
O=C(NCc1ccco1)c1ccc(CNc2c(N3CCCCC3)c(=O)c2=O)cc1	x	x	x	x	-2.2	0.1	x	x
COCCOC(=O)C1=C(C)N=C2SCCC(=O)N2C1c1ccc(OC(=O)c2ccco2)cc1 (configuration not stated)	-6.5	-3.8	5.2	11.8	-13.3	-2.1	x	x
COc1ccc(CC/C(C)=N\NC(N)=O)cc1	x	x	x	x	0.9	-0.5	x	x
CC1CCCCC1NC(=O)COC(=O)c1c2c(nc3ccccc13)/C(=C/c1ccco1)CC2 (configuration not stated)	x	x	x	x	60.3*	4.8	36.6*	47.9*
CC1OC(Oc2ccc3ccc(=O)oc3c2-c2c(O)ccc3cc(Oc4ccc5ccc(=O)oc5c4)c(=O)oc23)C(O)C(O)C1O (configuration not stated)	x	x	x	x	-1.4	-1.4	x	x
O=C1C=C(Nc2ccccc2O)c2ccccc2C1=O	-7.5	3.5	0.0	5.1	27.6*	-1.9	14.5	29.0*
CC(C)CNC(=O)COC(=O)c1c2c(nc3ccccc13)/C(=C/c1cccs1)CC2	x	x	x	x	31.0*	2.7	38.2*	44.3*
CC(=O)Oc1ccc(N(C(C)=O)S(=O)(=O)c2ccc(C)c([N+](=O)[O-])c2)cc1	x	x	x	x	12.2	-1.5	x	x
C=CCN1C(=O)N/C(=C/c2ccc(N3CCOCC3)o2)C1=O	x	x	x	x	37.9*	1.2	14.0	12.9
O=C(Nc1cccc(S(=O)(=O)N2CCCC2)c1)c1ccc2c(=O)n3c(nc2c1)CCCCC3	x	x	x	x	34.5*	-0.5	14.0	11.3
COc1ccc2[nH]c3c(NCc4ccco4)ncnc3c2c1	-9.8	7.5	-4.3	-3.9	28.1*	-2.4	22.6	8.1
Cc1ccc2c(Cl)c(C(=O)Nc3cc(C)on3)sc2c1	-3.1	4.7	-2.8	4.7	28.6*	-1.5	9.5	11.5
Cc1ccc(-c2cc(C(=O)N(C)Cc3cnn(C)c3C)c3cc(Br)ccc3n2)cc1	x	x	x	x	28.1*	-0.4	23.9	6.4
CCc1nnc(NC(=O)C=C(C)C)s1	-1.8	-7.6	8.2	5.7	27.7*	-4.5	9.2	11.0
SMILES	S1P2 ag	PTPN22 inh 2	PTPN22 act	S1P2 blocker	GALR2 blocker	GALR2 agonist	GALR2 blk conf	BLA inhib ctr
Cc1ccc(-n2c(=O)c(C#N)cc3c(=O)n4cccc(C)c4nc32)cc1	0.2	-7.5	6.5	-19.0	-9.9	0.2	x	x
O=C(Cc1ccccc1)Nc1nc2ccccc2[nH]1	-3.6	-0.7	0.5	16.1	9.5	-1.2	x	x
Fc1ccccc1CNC(=S)Nc1cccc(C(F)(F)F)c1	x	x	x	x	0.5	-1.0	x	x
O=C(CSc1nncs1)N1c2ccccc2Sc2ccccc21	x	x	x	x	29.3*	-1.0	19.9	2.4
Cc1c(C(=O)NCc2ccccc2)oc2ccc(S(=O)(=O)N3CCCC3)cc12	-3.6	-0.3	0.3	26.3	19.2	0.2	x	x
CCOc1cc(/C=N/NC(=O)CCCC(=O)NC2CCCCC2)ccc1O	x	x	x	x	-14.0	0.2	x	x
Cc1ccc(S(=O)(=O)N[C@H](C(=O)Oc2ccc3c(C(F)(F)F)cc(=O)oc3c2)c2ccccc2)cc1	-7.9	15.2	-13.4	57.8*	43.9*	-1.1	21.9	36.1*
O=C(c1cc([N+](=O)[O-])ccc1N1CCOCC1)N1CCCC1	x	x	x	x	-0.2	-1.8	x	x
CCOc1ccccc1-c1nc(-c2ccc(NC(=O)Cc3ccc(OC)cc3)cc2)no1	-6.5	8.0	-8.0	9.8	-7.1	3.5	x	x
CCN(CC)c1ccc2cc(-c3nc(-c4ccc(OC)cc4)cs3)c(=O)oc2c1	x	x	x	x	78.1*	-4.0	75.3*	85.0*
CCc1ccc(N(CC(=O)Nc2ccccc2C(=O)N2CCOCC2)S(C)(=O)=O)cc1	x	x	x	x	4.2	-0.5	x	x
O=c1c(O)c(-c2cccs2)oc2ccc(Cl)cc12	-4.0	0.1	-1.2	9.2	33.2*	-2.3	32.0*	42.2*
O=C(NCc1cccnc1)/C(=C/c1ccc(-c2cccc(C(F)(F)F)c2)o1)NC(=O)c1ccccc1	-2.8	1.9	-2.8	-4.2	9.0	-1.9	x	x
O=C(NC(=S)Nc1nc2ccccc2s1)c1cccs1	x	x	x	x	18.7	-1.6	x	x
COc1cc(/C=C(/C(=O)c2cccs2)c2nc3ccccc3[nH]2)cc(OC)c1O	-9.0	0.5	0.1	44.3	32.2*	-3.1	31.5*	34.5*
COc1ccc(C(=O)Nc2nc3nccc(-c4ccccc4)n3n2)cc1	x	x	x	x	-0.6	0.5	x	x
C/C(=N\NC(=O)c1[nH]c2c([N+](=O)[O-])cc(C)cc2c1-c1ccccc1)c1cccnc1	-4.9	-0.7	2.8	16.9	11.2	0.5	x	x
CCN(C(=O)CN(C)Cc1cccc(Cl)c1Cl)c1c(N)n(Cc2ccccc2)c(=O)[nH]c1=O	x	x	x	x	2.9	-0.8	x	x
CN(C)CCCN1C(=O)c2cccc3c([N+](=O)[O-])ccc(c23)C1=O	x	x	x	x	56.4*	0.8	47.8*	30.6*
COc1ccc(CCNc2c(C)c(C)nc3ncnn23)cc1	-8.7	-4.8	2.1	68.7*	30.9*	-0.7	39.2*	8.9
COC(=O)C1(O)CC(C(C)C)=NN1C(=O)c1ccccc1 (configuration not stated)	x	x	x	x	6.1	0.4	x	x
CCc1cc2c(=O)c(-c3cnn(-c4ccccc4)c3)c(C(F)(F)F)oc2c(CN(C)C)c1O	x	x	x	x	7.2	-1.3	x	x
CC(C)n1nc(C(=O)OCn2nnc3ccccc3c2=O)c2ccccc2c1=O	x	x	x	x	-2.5	-0.6	x	x
Nc1nonc1C(=O)NCCNCc1cc(Br)ccc1OCc1ccccc1F	-3.2	8.3	-4.8	72.9*	31.5*	-1.9	33.0*	52.4*
